Compound activity: PubChem, National Center for Advancing Translational Sciences (NCATS)
Sampled rows, rich in hits. Any-hit rate of the full collection: about 17%.
TDP1 cell CPT = qHTS for Inhibitors of human tyrosyl-DNA phosphodiesterase 1 (TDP1): qHTS in cells in presence of CPT | chicken DT40 Tdp1-/-;hTDP1 cells + 20 nM CPT, ATP luminescence, 48 h | Potency, µM (titrated, usually from 46.2 µM), without a hit: top-dose activity change, negative = growth inhibition, hits mostly inhibitors | 12% of 420,000 active | AID 686979, 2013; note: % is set by controls: 0 for no effect and ±100 for the full control effect; nearly all actives have a fitted effect of over 55% in size
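Cell growth measured by CellTiter-Glo luminescence after a minimum 48 h, 37 C compound exposure with 20 nM CPT in Tdp1-knockout DT40 cells stably expressing hTDP1, seeded 400/well; qHTS titration format.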
TDP1 inh = qHTS Assay for Inhibitors of Tyrosyl-DNA Phosphodiesterase (TDP1); Tyrosyl-DNA phosphodiesterase 1 (Homo sapiens), Q9NUW8; recombinant TDP1, AlphaScreen DNA substrate cleavage; Potency, µM (doses to about 130 µM), without a hit: at the highest dose activity change, negative = inhibition, most hits filed as inhibitors; 0.28% of 350,000 active; note: % is set by controls: 0 for no effect and ±100 for the full control effect; nearly all actives have a fitted effect of over 40% in size
Target sequence (Q9NUW8 whole entry, looked up): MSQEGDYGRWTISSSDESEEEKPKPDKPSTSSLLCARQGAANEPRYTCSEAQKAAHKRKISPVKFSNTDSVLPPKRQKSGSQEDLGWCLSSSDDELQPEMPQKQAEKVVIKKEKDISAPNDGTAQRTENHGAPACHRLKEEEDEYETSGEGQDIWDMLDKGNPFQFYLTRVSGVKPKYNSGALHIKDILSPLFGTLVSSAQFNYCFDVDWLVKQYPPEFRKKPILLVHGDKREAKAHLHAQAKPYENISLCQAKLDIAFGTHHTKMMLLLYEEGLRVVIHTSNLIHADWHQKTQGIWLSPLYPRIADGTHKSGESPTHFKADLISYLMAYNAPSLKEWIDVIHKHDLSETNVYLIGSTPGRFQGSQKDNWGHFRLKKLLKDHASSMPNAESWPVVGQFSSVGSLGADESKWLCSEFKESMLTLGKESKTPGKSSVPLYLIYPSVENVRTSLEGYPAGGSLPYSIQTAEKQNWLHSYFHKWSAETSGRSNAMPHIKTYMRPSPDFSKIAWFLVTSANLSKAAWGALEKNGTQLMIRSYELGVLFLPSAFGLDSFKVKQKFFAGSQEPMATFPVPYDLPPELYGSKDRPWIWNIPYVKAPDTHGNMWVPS
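Tdp1 1 nM final; 15 min RT w/ cpd; substrate 15 nM, 5 min; beads 10 ug/ml, 10 min; AlphaScreen read. Neg ctrl: no enzyme.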
ClpP mod = qHTS Assay for Activators of ClpP; Potency, µM (highest dose often 57.5 µM), inactives show top-dose activity change, negative = active; purified B. subtilis ClpP, FRET peptide cleavage, 20 min; 1.9% of 340,000 active; active = well fitted falling curve with a large enough effect; inconclusive = small, poorly fitted or top-dose-only effect; inactive = no such curve, though single readings can be large or run the other way; note: the source files actives as falling curves though it sought activators and does not explain the sign; nearly all actives have a fitted effect of over 65% in size
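Purified B. subtilis ClpP, 10 microg/mL final in Tris/HCl pH8 with KCl, BSA, glycerol and Tween-20, cleaved an Abz/nitrotyrosine-quenched decapeptide. Fluorescence (ex 320, em 430) was read at 0 and 20 min at room temperature. Delta was normalized to 5.8 microM ADEP and DMSO/no-enzyme controls.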
TDP1 cell noCPT = qHTS for Inhibitors of human tyrosyl-DNA phosphodiesterase 1 (TDP1): qHTS in cells in absence of CPT | Potency, µM (top dose mostly 46.2 µM), without a hit: at the highest dose activity change, negative = growth inhibition, hits mostly inhibitors | 15% of 420,000 active | DT40 Tdp1-/- hTDP1 cells, no CPT, ATP luminescence, 48 h; note: % is set by controls: 0 for no effect and ±100 for the full control effect; nearly all actives have a fitted effect of over 55% in size
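Luminescent ATP content (CellTiter-Glo) served as the growth readout. Knockout chicken DT40 cells expressing human TDP1 were exposed to compounds without camptothecin for a minimum 48 hr at 37 °C.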
* marks the source's active call; other numbers are inactive results; [ ] = another dose, or the depositor's remark. Unless noted, calls come from the whole dose curve; as a rule, active = well fitted curve in the direction sought with a large enough effect; inconclusive = small, poorly fitted or top-dose-only effect, or another doubt; inactive = no such curve, though single readings can be large; an effect the other way counts as inactive or inconclusive. Potency is the fitted concentration of half-maximal effect.

Screening COc1ccc(Cl)cc1Nc1ncnc2sc(C)c(S(=O)(=O)N3CCC(C)CC3)c12 returned TDP1 cell CPT inconclusive, TDP1 inh -1.9%, ClpP mod 31.6µM* and TDP1 cell noCPT inconclusive.
For C/C(=N\NC(=O)c1ccccc1C)c1cccc([N+](=O)[O-])c1 the results were TDP1 cell CPT -7.5%, TDP1 inh 1.1%, ClpP mod -1.1% and TDP1 cell noCPT -4.1%.
Screening CC(=O)SC1CC2=CC(=O)CC[C@]2(C)C2CC[C@@]3(C)[C@@H](CC[C@@]34CCC(=O)O4)C12 (stereo partly drawn) returned TDP1 inh 13.5%[56.1 µM].
COc1ccc(C(=O)N2CCC3(CCCN(c4ccncc4)C3)CC2)cc1 was read as TDP1 cell CPT inconclusive and TDP1 cell noCPT 18.4µM*.
Cc1cc(-c2nnc(SCC(=O)Nc3nc(-c4ccccc4)cs3)o2)no1 was read as TDP1 cell CPT 14.6µM*, ClpP mod 0.3% and TDP1 cell noCPT inconclusive.
`COc1ccc2c(c1)[C@H]1[C@H](CO2)[C@H](c2ccccc2)[C@]2(C)C(=O)Nc3ccc(Cl)cc3C(=O)N12` gave TDP1 cell CPT 18.4µM*, ClpP mod -9.6% and TDP1 cell noCPT inconclusive.
O=C(Nc1ccc(N2CCN(C(=O)c3ccco3)CC2)c(Cl)c1)c1cccs1 was read as TDP1 cell CPT 20.6µM*, TDP1 inh 5.6%, ClpP mod -6.1% and TDP1 cell noCPT 20.6µM*.
`S=c1nc[nH]c2n[nH]nc12` gave TDP1 cell CPT inconclusive, ClpP mod -2.1% and TDP1 cell noCPT inconclusive.
For OCCN=c1cc(-c2ccccc2)oc2ccc(Cl)cc12 the results were TDP1 cell CPT inconclusive, TDP1 inh 7.7%, ClpP mod -0.6% and TDP1 cell noCPT 16.4µM*.
`COc1ccc2c(c1)[C@@H]1[C@H](CO2)[C@H](c2ccccc2)[C@]2(C)C(=O)NCC(=O)N12` gave TDP1 cell CPT -21.3%, TDP1 inh 0.4%, ClpP mod 0.2% and TDP1 cell noCPT -25.7%.
`Nc1ccc2c(c1)C(=O)c1cc(N)c(Cl)cc1-2` gave TDP1 cell CPT 2.2% and TDP1 cell noCPT -18.8%.
Screening Cc1ccc2nc(NC(=O)c3cc(-c4ccco4)nc4ccccc34)sc2c1 returned TDP1 cell CPT inconclusive, TDP1 inh 2.8%, ClpP mod 17.8µM* and TDP1 cell noCPT inconclusive.
COc1ccc(C(=O)OCC(=O)c2ccc3c(c2)NC(=O)CO3)cc1OC was read as TDP1 cell CPT 1.2%, TDP1 inh -1.4%, ClpP mod 0.6% and TDP1 cell noCPT 8.4%.
For CCn1cc(CN2CCC(C(=O)Nc3ccc(Oc4ccccc4F)cc3)CC2)c(C)n1 the results were TDP1 cell CPT inconclusive, TDP1 inh 0.3%, ClpP mod 0.7% and TDP1 cell noCPT 25.9µM*.
CCOc1ccc(NC(=O)C(=O)NCCc2csc(-c3ccc(C)cc3)n2)cc1 was read as TDP1 cell CPT -23.7%, TDP1 inh 4.4%, ClpP mod 2.5% and TDP1 cell noCPT -18.2%.
Screening COc1ccc(C(C)=O)cc1CSc1ccc(S(=O)(=O)N2CCOCC2)cn1 returned TDP1 cell CPT inconclusive, TDP1 inh 2.7%, ClpP mod -0.9% and TDP1 cell noCPT inconclusive.
Screening COc1ccc(-c2n[nH]c(C(F)(F)F)c2-c2cc3ccccc3o2)c(O)c1 returned TDP1 cell CPT 13µM*, TDP1 inh 1.0%, ClpP mod 25.1µM* and TDP1 cell noCPT 14.6µM*.
`O=C1CC(c2cc3c(cc2Br)OCO3)C2=C(CCCC2=O)N1` (stereo not drawn) gave TDP1 cell CPT -8.3%, TDP1 inh 0.0%, ClpP mod 25.1µM* and TDP1 cell noCPT 13.1%.
COc1ccc(NC(=O)CSc2ncc3c(n2)-c2ccccc2N(Cc2ccc(C)cc2)S3(=O)=O)cc1Cl was read as TDP1 cell CPT inconclusive, TDP1 inh -3.6%, ClpP mod inconclusive and TDP1 cell noCPT inconclusive.
`CCCCN(CCC(=O)O)c1ccc(/C=C/c2ccnc3ccccc23)cc1` gave TDP1 cell CPT 5.62µM*, ClpP mod 1.6% and TDP1 cell noCPT 15.8µM*.
Screening O=C(/C=C/c1ccco1)Nc1cccc2cccnc12 returned TDP1 cell CPT 0.2%, TDP1 inh 20µM* and TDP1 cell noCPT -14.1%.
Cc1cccc(NC(=O)Cn2c(O)c(N=NC(N)=S)c3ccccc32)c1 was read as TDP1 cell CPT 23.1µM* and TDP1 cell noCPT 14.6µM*.
`CCOC(=O)c1sc(NC(=O)CSc2ccccn2)c(C#N)c1C` gave TDP1 cell CPT -20.2%, TDP1 inh -2.0%, ClpP mod -0.3% and TDP1 cell noCPT -11.2%.
`Cc1ccc(OCCCC(=O)NNC(=O)c2ccccn2)cc1` gave TDP1 cell CPT 6.51µM*, TDP1 inh 0.6%, ClpP mod -2.6% and TDP1 cell noCPT 5.8µM*.
`COC(=O)[C@@]1(Cc2ccc(F)cc2)[C@H]2c3cc(C(=O)N4CCCC4)n(Cc4c(CO)[nH]cc(C)c4=O)c3C[C@H]2CN1C(=O)c1ccccc1` gave TDP1 inh 13.5%.
CCC1CCc2sc(C(=O)NNC(=O)c3ccncc3)cc2C1 (stereo not drawn) was read as TDP1 cell CPT 4.0%, ClpP mod 14.1µM* and TDP1 cell noCPT -21.3%.
`COc1ccc(-c2nc(N)nc(C)c2-c2ccc(Cl)cc2)c(O)c1` gave TDP1 cell CPT -32.8%, ClpP mod -1.5% and TDP1 cell noCPT -16.6%.
Screening CC(C)CC1C(=O)N(Cc2cn(CCC3OCCO3)nn2)CCS(=O)(=O)N1Cc1ccc(-c2cccc(N(C)C)c2)cc1 (stereo not drawn) returned TDP1 cell CPT inconclusive, ClpP mod 3.7% and TDP1 cell noCPT 20.6µM*.
For COc1ccc(OCc2cc(C3Nc4ccccc4C(=O)N3Cc3ccccc3)ccc2OC)cc1 (stereo not drawn) the results were TDP1 inh 0.7%.
Screening CCOC(=O)C1CCCN(C(=O)c2ccncc2)CC1 (stereo not drawn) returned TDP1 cell CPT 10.2%, ClpP mod 0.8% and TDP1 cell noCPT -0.7%.
COC(=O)/C(=C(O)\C=C\c1ccccc1[N+](=O)[O-])c1nc2ccccc2[nH]1 was read as TDP1 cell CPT 11.6µM*, TDP1 inh 4.5%[0.0935 µM] and TDP1 cell noCPT 14.6µM*.
Screening Cc1ccc(CNC(=O)CCNC(=O)N2CCn3c2nc2ccccc23)cc1 returned TDP1 cell CPT -21.9%, TDP1 inh 0.8%, ClpP mod -1.6% and TDP1 cell noCPT inconclusive.
For CC1CCN(S(=O)(=O)c2ccc3[nH]ccc3c2)CC1 the results were TDP1 cell CPT inconclusive, TDP1 inh -5.2%, ClpP mod -2.7% and TDP1 cell noCPT -24.7%.
Screening Cc1ccc(NC(=S)N(C)Cc2cn(C)c3ccccc23)cc1 returned TDP1 cell CPT 16.4µM*, TDP1 inh 3.4%, ClpP mod -3.9% and TDP1 cell noCPT inconclusive.
